# Test results: PubChem BioAssay (NCATS)
# Records with an inconclusive call do not appear. Unmarked numbers belong to inactive results. Active and inactive are the calls of the source. Unless noted, calls come from the whole dose curve; as a rule, active = well fitted curve in either direction with a large enough effect (not every such curve was filed as active); inconclusive = small, poorly fitted or top-dose-only effect, or another doubt; inactive = flat fitted curve, though single readings scatter.
# Tested on: not listed separately
# Test: AP1 Signaling Pathway (AID 357);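 note: ME-180 reporter cells stimulated with EGF at its EC50 level; % is set by controls: 0 for no effect and ±100 for the full control effect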
# Conditions: ME-180 (cervical carcinoma) AP-1-bla reporter, EGF-induced, beta-lactamase ratio, 5 h; at 7.69 µM (top of the series) unless noted
# How it was run: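 First, ME-180 AP-1-bla cells were cultured overnight at 37 °C in low-serum Opti-MEM. Next, titrated compounds with EC50 EGF were incubated 5 hours. Finally, CCF4 was added for 2.5 hours and the 460/530 nm ratio recorded.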
row,SMILES,"activity change, negative = inhibition [%]"
1,CC(=O)NCCNc1nc(-c2cccc(NS(C)(=O)=O)c2)nc2ccccc12,-17.6
2,Cc1noc(C)c1-c1nccc(NCCN2CCOCC2)n1,-1.23
3,Cc1cnc(CNc2ccnc(-c3cccc(NS(C)(=O)=O)c3)n2)cn1,-6.82
4,COc1cccc(Cn2c(=O)c(-c3cccc(C#N)c3)nc3cnc(N4CCOCC4)nc32)c1,0.3
5,CN(C)C(=O)c1ccc(-c2cncnc2-n2ccnc2)cc1,-3.64
6,COc1ccccc1-c1cc(NCc2cnc(C)cn2)ncn1,5.08
7,CNc1nc(-c2cccc(C#N)c2)nc2ccccc12,-15.2
8,COCCNc1nc(-c2c(C)noc2C)nc2ccccc12,1.66
9,CN(C)C(=O)c1ccc(-c2ccc3ncnc(N4CCOCC4)c3c2)cc1,-25.6
10,COc1ccccc1CNc1ccnc(-c2ccccc2Cl)n1,-21.9
11,Cc1noc(C)c1-c1nc(NC2CC2)c2ccccc2n1,13.4
12,Cn1cc(-c2nc3cncnc3n(C3CC3)c2=O)c2ccccc21,-14.5
13,COc1ccc2[nH]cc(CCNc3ccnc(-c4ccc(N(C)C)cc4)n3)c2c1,11.2
14,COc1cccc(-c2cc(NCc3cnc(C)cn3)ncn2)c1,12.1
15,CC(=O)NCCNc1nc(-c2ccccc2C)nc2ccccc12,7.34
16,COc1ccc2[nH]cc(CCNc3ncncc3-c3cccnc3)c2c1,9.96
17,CS(=O)(=O)Nc1cccc(-c2cc(Nc3ccccc3)ncn2)c1,-27.9

row,SMILES,"activity change, negative = inhibition [%]"
1,COc1ccccc1CNc1cc(-c2ccccc2OC)ncn1,-14.2
2,CNc1nc(-c2ccc(C(=O)N(C)C)cc2)nc2ccccc12,7.59
3,CN(C)C(=O)c1ccc(-c2nccc(-n3ccnc3)n2)cc1,4.46
4,Cc1cnc(CNc2cc(-c3ccccc3Cl)ncn2)cn1,2.27
5,CN(Cc1ccco1)c1cc(-c2cccc(C#N)c2)ncn1,-7.22
6,Cc1ccccc1-c1nc(N(C)C)c2ccccc2n1,5.33
7,Cc1noc(C)c1-c1nccc(NCc2ccccc2)n1,0.193
8,Cc1cnc(CNc2cc(-c3ccccc3C(F)(F)F)ncn2)cn1,3.5
9,CN(C)C(=O)c1ccc(-c2ccc3ncnc(N4CCNCC4)c3c2)cc1,-26.4
10,COc1cccc(-c2cc(NCc3cccnc3)ncn2)c1,12.8
11,COc1ccc2[nH]cc(CCNc3ccnc(-c4ccc5c(c4)OCO5)n3)c2c1,-11.1
12,COc1ccc(CNc2ncncc2-c2ccc(C(=O)N(C)C)cc2)c(OC)c1,-28.8
13,Cn1c(=O)c(-c2cc(F)cc(F)c2)nc2cncnc21,-3.06
14,COc1cccc(-c2cncnc2NCc2cnc(C)cn2)c1,-11.3
15,COc1ccccc1-c1nc(NCCN2CCOCC2)c2ccccc2n1,7.09
16,Cc1cnc(CNc2cc(-c3cccnc3)ncn2)cn1,-14.2
17,Cc1cnc(CNc2cc(-c3ccccc3C)ncn2)cn1,-5.18

# Target: Cytochrome P450 1A2 (Homo sapiens) (UniProt P05177)
# Sequence (P05177 whole entry, looked up): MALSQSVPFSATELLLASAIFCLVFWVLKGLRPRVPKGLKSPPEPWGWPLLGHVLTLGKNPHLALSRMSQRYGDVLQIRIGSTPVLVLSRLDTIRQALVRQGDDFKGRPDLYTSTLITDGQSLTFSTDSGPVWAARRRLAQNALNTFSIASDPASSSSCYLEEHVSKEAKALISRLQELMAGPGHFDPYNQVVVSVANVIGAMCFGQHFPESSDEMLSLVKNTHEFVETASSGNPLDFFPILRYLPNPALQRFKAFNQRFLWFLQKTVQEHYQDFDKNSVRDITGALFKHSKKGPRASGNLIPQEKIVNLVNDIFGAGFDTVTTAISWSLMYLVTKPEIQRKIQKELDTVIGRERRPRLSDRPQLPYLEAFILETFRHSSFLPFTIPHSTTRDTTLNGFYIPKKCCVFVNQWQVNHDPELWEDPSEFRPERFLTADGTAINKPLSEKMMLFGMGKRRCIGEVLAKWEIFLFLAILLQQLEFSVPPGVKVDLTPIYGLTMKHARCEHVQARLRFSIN
# Test: p450-cyp1a2 (AID 410; calls by dose curve; note: potency is the fitted concentration of half-maximal effect;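 for activity change, negative = inhibition: -100% = full effect of reference inhibitor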)
# Conditions: recombinant CYP1A2, luciferin-ME demethylation, luminescence; series mostly up to 57 µM
# How it was run: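 20nM CYP1A2, 100uM Luciferin-ME (=Km), 100mM KPO4; cpd 10 min RT; +NADPH regen, 60 min RT; stop/detect 20 min; luminescence. Normalized to furafylline 57 uM = full inhibition.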
row,SMILES,Potency
1,CC(=O)NCCNc1nc(-c2cccc(NS(C)(=O)=O)c2)nc2ccccc12,15.8 µM (active)
2,Cc1noc(C)c1-c1nccc(NCCN2CCOCC2)n1,7.94 µM (active)
3,Cc1cnc(CNc2ccnc(-c3cccc(NS(C)(=O)=O)c3)n2)cn1,20 µM (active)
4,CN(C)C(=O)c1ccc(-c2cncnc2-n2ccnc2)cc1,20 µM (active)
5,COc1ccccc1-c1cc(NCc2cnc(C)cn2)ncn1,12.6 µM (active)
6,CNc1nc(-c2cccc(C#N)c2)nc2ccccc12,0.0794 µM (active)
7,COc1ccc2[nH]cc(CCNc3nc(-c4ccc(N(C)C)cc4)nc4ccccc34)c2c1,1.26 µM (active)
8,COCCNc1nc(-c2c(C)noc2C)nc2ccccc12,0.126 µM (active)
9,CN(C)C(=O)c1ccc(-c2ccc3ncnc(N4CCOCC4)c3c2)cc1,inactive
10,COc1ccccc1CNc1ccnc(-c2ccccc2Cl)n1,5.01 µM (active)
11,Cn1cc(-c2nc3cncnc3n(C3CC3)c2=O)c2ccccc21,0.2 µM (active)
12,COc1ccc2[nH]cc(CCNc3ccnc(-c4ccc(N(C)C)cc4)n3)c2c1,0.631 µM (active)
13,Cn1cc(-c2nc3cncnc3n(Cc3ccccc3Cl)c2=O)c2ccccc21,3.16 µM (active)
14,COc1cccc(-c2cc(NCc3cnc(C)cn3)ncn2)c1,5.01 µM (active)
15,CC(=O)NCCNc1nc(-c2ccccc2C)nc2ccccc12,6.31 µM (active)
16,COc1ccc(Oc2ncc3nc(-c4ccc(F)cc4)c(=O)n(Cc4cccs4)c3n2)cc1,5.01 µM (active)
17,COc1ccc2[nH]cc(CCNc3ncncc3-c3cccnc3)c2c1,0.316 µM (active)

row,SMILES,Potency
1,CS(=O)(=O)Nc1cccc(-c2cc(Nc3ccccc3)ncn2)c1,0.398 µM (active)
2,COc1ccccc1CNc1cc(-c2ccccc2OC)ncn1,2.51 µM (active)
3,CN(C)C(=O)c1ccc(-c2nccc(-n3ccnc3)n2)cc1,15.8 µM (active)
4,Cc1cnc(CNc2cc(-c3ccccc3Cl)ncn2)cn1,15.8 µM (active)
5,CN(Cc1ccco1)c1cc(-c2cccc(C#N)c2)ncn1,0.794 µM (active)
6,Cc1ccccc1-c1nc(N(C)C)c2ccccc2n1,0.631 µM (active)
7,Cc1noc(C)c1-c1nccc(NCc2ccccc2)n1,0.794 µM (active)
8,Cc1cnc(CNc2cc(-c3ccccc3C(F)(F)F)ncn2)cn1,25.1 µM (active)
9,CN(C)C(=O)c1ccc(-c2ccc3ncnc(N4CCNCC4)c3c2)cc1,inactive
10,COc1cccc(-c2cc(NCc3cccnc3)ncn2)c1,0.631 µM (active)
11,COc1ccc2[nH]cc(CCNc3ccnc(-c4ccc5c(c4)OCO5)n3)c2c1,0.631 µM (active)
12,COc1ccc(CNc2ncncc2-c2ccc(C(=O)N(C)C)cc2)c(OC)c1,15.8 µM (active)
13,Cn1c(=O)c(-c2cc(F)cc(F)c2)nc2cncnc21,0.631 µM (active)
14,COc1cccc(-c2cncnc2NCc2cnc(C)cn2)c1,12.6 µM (active)
15,COc1ccccc1-c1nc(NCCN2CCOCC2)c2ccccc2n1,7.94 µM (active)
16,Cc1cnc(CNc2cc(-c3cccnc3)ncn2)cn1,15.8 µM (active)
17,Cc1cnc(CNc2cc(-c3ccccc3C)ncn2)cn1,12.6 µM (active)
